Among all 5,500 compounds or so, about 2,000 (36%) were called active. About 18% were inconclusive and are not listed. No stated cut-off is given here; in the data, active means normalized growth mostly below about 0.91 (no sharp cut-off); inconclusive means no clear call, values can overlap the other calls; inactive means mostly above about 0.92. This is one part of the list.
Assay: chemical genetic growth profiling, strain panel (AID 1159580);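 further: tested at 20 µM; growth read once vehicle control cultures reached saturation at 30 °C; 1 = growth at the plate median or of vehicle wells; lower values mean less growth of the strain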
Details: growth OD

Measured: normalized growth

COc1ccc2c(c1)C1(C)CCC(=O)CC1CC2 (stereo not drawn)
inactive: S. cerevisiae deletion strains, locus YAL021C, strain ccr4, hits give low values 1.01 | S. cerevisiae deletion strains, locus YAL026C, strain drs2, hits give low values 1.04 | S. cerevisiae deletion strains, locus YAL030W, strain snc1, hits give low values 1 | S. cerevisiae deletion strains, locus YBL061C, strain skt5, hits give low values 1.01 | S. cerevisiae deletion strains, locus YBR009C, strain hhf1, hits give low values 1.01 | S. cerevisiae deletion strains, locus YBR021W, strain FUR4, hits give low values 0.976 | S. cerevisiae deletion strains, locus YBR023C, strain chs3, hits give low values 1.01 | S. cerevisiae deletion strains, locus YBR171W, strain sec66, hits give low values 1.01 | S. cerevisiae deletion strains, locus YBR229C, strain ROT2, hits give low values 0.994 | S. cerevisiae deletion strains, locus YBR231C, strain swc5, hits give low values 1.04 | S. cerevisiae deletion strains, locus YBR279W, strain paf1, hits give low values 1 | S. cerevisiae deletion strains, locus YCL011C, strain gbp2, hits give low values 1.01 | S. cerevisiae deletion strains, locus YCL016C, strain dcc1, hits give low values 1 | S. cerevisiae deletion strains, locus YCL029C, strain bik1, hits give low values 0.986 | S. cerevisiae deletion strains, locus YCL061C, strain MRC1, hits give low values 1.01 | S. cerevisiae deletion strains, locus YCL069W, strain vba3, hits give low values 1 | S. cerevisiae deletion strains, locus YCR088W, strain abp1, hits give low values 1.01 | S. cerevisiae deletion strains, locus YDL005C, strain med2, hits give low values 1.01 | S. cerevisiae deletion strains, locus YDL035C, strain GPR1, hits give low values 1.01 | S. cerevisiae deletion strains, locus YDL040C, strain nat1, hits give low values 0.999 | S. cerevisiae deletion strains, locus YDL074C, strain BRE1, hits give low values 1.02 | S. cerevisiae deletion strains, locus YDL101C, strain DUN1, hits give low values 0.998 | S. cerevisiae deletion strains, locus YDL134C, strain PPH21, hits give low values 0.947 | S. cerevisiae deletion strains, locus YDL185W, strain tfp1, hits give low values 0.989 | S. cerevisiae deletion strains, locus YDL192W, strain arf1, hits give low values 0.989 | S. cerevisiae deletion strains, locus YDR001C, strain nth1, hits give low values 1.01 | S. cerevisiae deletion strains, locus YDR069C, strain doa4, hits give low values 1.02 | S. cerevisiae deletion strains, locus YDR101C, strain arx1, hits give low values 1 | S. cerevisiae deletion strains, locus YDR137W, strain rgp1, hits give low values 0.967 | S. cerevisiae deletion strains, locus YDR150W, strain NUM1, hits give low values 0.991 | S. cerevisiae deletion strains, locus YDR159W, strain sac3, hits give low values 1.06 | S. cerevisiae deletion strains, locus YDR162C, strain NBP2, hits give low values 1 | S. cerevisiae deletion strains, locus YDR195W, strain ref2 1.04 | S. cerevisiae deletion strains, locus YDR297W, strain sur2, hits give low values 1.02 | S. cerevisiae deletion strains, locus YDR318W, strain mcm21, hits give low values 0.988 | S. cerevisiae deletion strains, locus YDR334W, strain swr1, hits give low values 1 | S. cerevisiae deletion strains, locus YDR335W, strain msn5, hits give low values 1.01 | S. cerevisiae deletion strains, locus YDR388W, hits give low values 0.989 | S. cerevisiae deletion strains, locus YDR392W, strain spt3, hits give low values 0.996 | S. cerevisiae deletion strains, locus YDR502C, strain sam2, hits give low values 0.977 | S. cerevisiae deletion strains, locus YEL003W, strain gim4, hits give low values 1.01 | S. cerevisiae deletion strains, locus YEL037C, strain rad23, hits give low values 1.02 | S. cerevisiae deletion strains, locus YEL061C, strain CIN8 (second series), hits give low values 1.01 | S. cerevisiae deletion strains, locus YEL061C, strain CIN8, hits give low values 0.993 | S. cerevisiae deletion strains, locus YER015W, strain faa2, hits give low values 1.01 | S. cerevisiae deletion strains, locus YER016W, strain bim1, hits give low values 1 | S. cerevisiae deletion strains, locus YER110C, hits give low values 0.979 | S. cerevisiae deletion strains, locus YER111C, strain swi4, hits give low values 1.01 | S. cerevisiae deletion strains, locus YER155C, strain BEM2 (second series), hits give low values 1.02 | S. cerevisiae deletion strains, locus YER155C, strain BEM2, hits give low values 0.988 | S. cerevisiae deletion strains, locus YER167W, strain BCK2, hits give low values 0.999 | S. cerevisiae deletion strains, locus YFR010W, strain ubp6, hits give low values 1.02 | S. cerevisiae deletion strains, locus YGL078C, strain dbp3, hits give low values 0.982 | S. cerevisiae deletion strains, locus YGL086W, strain mad1, hits give low values 0.98 | S. cerevisiae deletion strains, locus YGL167C, strain pmr1, hits give low values 1.01 | S. cerevisiae deletion strains, locus YGL173C, strain kem1, hits give low values 1.01 | S. cerevisiae deletion strains, locus YGL227W, strain vid30, hits give low values 1.01 | S. cerevisiae deletion strains, locus YGL240W, strain doc1, hits give low values 1.01 | S. cerevisiae deletion strains, locus YGL248W, strain PDE1, hits give low values 0.971 | S. cerevisiae deletion strains, locus YGL253W, strain hxk2, hits give low values 1.03 | S. cerevisiae deletion strains, locus YGR135W, strain pre9, hits give low values 0.965 | S. cerevisiae deletion strains, locus YGR252W, strain gcn5, hits give low values 0.96 | S. cerevisiae deletion strains, locus YHR013C, strain ard1, hits give low values 1.05 | S. cerevisiae deletion strains, locus YHR027C, strain rpn1, hits give low values 1.03 | S. cerevisiae deletion strains, locus YHR030C, strain SLT2, hits give low values 0.993 | S. cerevisiae deletion strains, locus YHR079C, strain IRE1 (second series), hits give low values 0.991 | S. cerevisiae deletion strains, locus YHR094C, strain hxt1, hits give low values 0.984 | S. cerevisiae deletion strains, locus YHR129C, strain ARP1, hits give low values 0.993 | S. cerevisiae deletion strains, locus YHR142W, strain chs7, hits give low values 1.02 | S. cerevisiae deletion strains, locus YHR200W, strain rpn10, hits give low values 0.985 | S. cerevisiae deletion strains, locus YIL066C, strain RNR3, hits give low values 1.01 | S. cerevisiae deletion strains, locus YIL073C, strain SPO22, hits give low values 0.994 | S. cerevisiae deletion strains, locus YIL125W, strain kgd1, hits give low values 0.987 | S. cerevisiae deletion strains, locus YIR030C, strain dcg1, hits give low values 0.983 | S. cerevisiae deletion strains, locus YJL092W, strain hpr5, hits give low values 1.01 | S. cerevisiae deletion strains, locus YJL095W, strain BCK1 (second series), hits give low values 1.01 | S. cerevisiae deletion strains, locus YJL095W, strain BCK1, hits give low values 0.953 | S. cerevisiae deletion strains, locus YJL115W, strain asf1, hits give low values 1.02 | S. cerevisiae deletion strains, locus YJL129C, strain trk1, hits give low values 1.01 | S. cerevisiae deletion strains, locus YJL134W, strain LCB3, hits give low values 0.992 | S. cerevisiae deletion strains, locus YJL154C, strain vps35, hits give low values 1.01 | S. cerevisiae deletion strains, locus YJL164C, strain tpk1, hits give low values 1.01 | S. cerevisiae deletion strains, locus YJL166W, strain qcr8, hits give low values 1.01 | S. cerevisiae deletion strains, locus YJL168C, strain set2, hits give low values 0.989 | S. cerevisiae deletion strains, locus YJL187C, strain SWE1 (second series), hits give low values 0.979 | S. cerevisiae deletion strains, locus YJL187C, strain SWE1, hits give low values 1.01 | S. cerevisiae deletion strains, locus YJR043C, strain POL32, hits give low values 1.03 | S. cerevisiae deletion strains, locus YKL009W, strain mrt4, hits give low values 0.969 | S. cerevisiae deletion strains, locus YKL068W, hits give low values 0.978 | S. cerevisiae deletion strains, locus YKL085W, strain MDH1 (second series), hits give low values 0.984 | S. cerevisiae deletion strains, locus YKL085W, strain MDH1, hits give low values 0.984 | S. cerevisiae deletion strains, locus YKL160W, strain elf1, hits give low values 1 | S. cerevisiae deletion strains, locus YKR001C, strain vps1, hits give low values 0.965 | S. cerevisiae deletion strains, locus YKR026C, strain gcn3, hits give low values 1.01 | S. cerevisiae deletion strains, locus YKR091W, strain srl3, hits give low values 1.01 | S. cerevisiae deletion strains, locus YLL001W, strain dnm1, hits give low values 1.01 | S. cerevisiae deletion strains, locus YLL026W, hits give low values 1 | S. cerevisiae deletion strains, locus YLL041C, strain sdh2, hits give low values 1 | S. cerevisiae deletion strains, locus YLR027C, strain aat2, hits give low values 1 | S. cerevisiae deletion strains, locus YLR039C, strain RIC1, hits give low values 0.957 | S. cerevisiae deletion strains, locus YLR058C, strain SHM2, hits give low values 0.996 | S. cerevisiae deletion strains, locus YLR102C, strain apc9, hits give low values 0.98 | S. cerevisiae deletion strains, locus YLR221C, strain rsa3, hits give low values 1.03 | S. cerevisiae deletion strains, locus YLR258W, strain gsy2, hits give low values 1.02 | S. cerevisiae deletion strains, locus YLR262C, strain YPT6 (second series), hits give low values 0.99 | S. cerevisiae deletion strains, locus YLR268W, strain sec22, hits give low values 0.978 | S. cerevisiae deletion strains, locus YLR320W, strain mms22, hits give low values 1.02 | S. cerevisiae deletion strains, locus YLR330W, strain CHS5, hits give low values 0.986 | S. cerevisiae deletion strains, locus YLR342W, strain FKS1 (second series), hits give low values 0.949 | S. cerevisiae deletion strains, locus YLR342W, strain FKS1, hits give low values 1.01 | S. cerevisiae deletion strains, locus YLR357W, strain rsc2, hits give low values 1.01 | S. cerevisiae deletion strains, locus YLR370C, strain arc18, hits give low values 1 | S. cerevisiae deletion strains, locus YLR371W, strain rom2, hits give low values 1 | S. cerevisiae deletion strains, locus YLR384C, strain iki3, hits give low values 1.01 | S. cerevisiae deletion strains, locus YLR418C, strain cdc73, hits give low values 0.962 | S. cerevisiae deletion strains, locus YML016C, strain PPZ1, hits give low values 0.987 | S. cerevisiae deletion strains, locus YML032C, strain rad52, hits give low values 0.996 | S. cerevisiae deletion strains, locus YML120C, strain ndi1, hits give low values 0.996 | S. cerevisiae deletion strains, locus YML124C, strain tub3, hits give low values 0.98 | S. cerevisiae deletion strains, locus YMR058W, strain fet3, hits give low values 1.02 | S. cerevisiae deletion strains, locus YMR078C, strain ctf18, hits give low values 0.985 | S. cerevisiae deletion strains, locus YMR125W, strain sto1, hits give low values 0.994 | S. cerevisiae deletion strains, locus YMR129W, hits give low values 1.01 | S. cerevisiae deletion strains, locus YMR205C, strain PFK2, hits give low values 1.01 | S. cerevisiae deletion strains, locus YMR223W, strain ubp8, hits give low values 0.975 | S. cerevisiae deletion strains, locus YMR231W, strain pep5, hits give low values 1.01 | S. cerevisiae deletion strains, locus YMR263W, strain SAP30, hits give low values 0.99 | S. cerevisiae deletion strains, locus YMR307W, strain GAS1, hits give low values 1.04 | S. cerevisiae deletion strains, locus YNL067W, strain RPL9B, hits give low values 0.974 | S. cerevisiae deletion strains, locus YNL071W, strain lat1, hits give low values 1 | S. cerevisiae deletion strains, locus YNL209W, strain ssb2, hits give low values 1.01 | S. cerevisiae deletion strains, locus YNL233W, strain BNI4, hits give low values 0.971 | S. cerevisiae deletion strains, locus YNL248C, strain rpa49, hits give low values 1.06 | S. cerevisiae deletion strains, locus YNL250W, strain rad50, hits give low values 0.994 | S. cerevisiae deletion strains, locus YNL271C, strain bni1, hits give low values 0.986 | S. cerevisiae deletion strains, locus YNL298W, strain CLA4, hits give low values 0.982 | S. cerevisiae deletion strains, locus YNL307C, strain MCK1, hits give low values 0.98 | S. cerevisiae deletion strains, locus YNL322C, strain KRE1 (second series), hits give low values 0.995 | S. cerevisiae deletion strains, locus YNR049C, strain mso1, hits give low values 1.04 | S. cerevisiae deletion strains, locus YNR052C, strain pop2, hits give low values 0.986 | S. cerevisiae deletion strains, locus YOL006C, strain TOP1, hits give low values 0.969 | S. cerevisiae deletion strains, locus YOL012C, strain htz1 0.718 | S. cerevisiae deletion strains, locus YOL147C, strain pex11, hits give low values 0.988 | S. cerevisiae deletion strains, locus YOR001W, strain rrp6, hits give low values 1.02 | S. cerevisiae deletion strains, locus YOR061W, strain CKA2, hits give low values 1 | S. cerevisiae deletion strains, locus YOR069W, strain VPS5, hits give low values 0.991 | S. cerevisiae deletion strains, locus YOR070C, strain gyp1, hits give low values 1.02 | S. cerevisiae deletion strains, locus YOR080W, strain dia2, hits give low values 1.01 | S. cerevisiae deletion strains, locus YOR083W, strain WHI5, hits give low values 1.01 | S. cerevisiae deletion strains, locus YOR106W, strain vam3, hits give low values 1.02 | S. cerevisiae deletion strains, locus YOR136W, strain idh2, hits give low values 0.988 | S. cerevisiae deletion strains, locus YOR144C, strain elg1, hits give low values 0.985 | S. cerevisiae deletion strains, locus YOR184W, strain ser1, hits give low values 0.952 | S. cerevisiae deletion strains, locus YOR265W, strain rbl2, hits give low values 0.987 | S. cerevisiae deletion strains, locus YOR270C, strain vph1, hits give low values 1.07 | S. cerevisiae deletion strains, locus YOR290C, strain snf2, hits give low values 0.981 | S. cerevisiae deletion strains, locus YOR316C, strain cot1, hits give low values 0.992 | S. cerevisiae deletion strains, locus YPL051W, strain arl3, hits give low values 1.02 | S. cerevisiae deletion strains, locus YPL055C, strain LGE1, hits give low values 1.02 | S. cerevisiae deletion strains, locus YPL078C, strain atp4, hits give low values 0.996 | S. cerevisiae deletion strains, locus YPL106C, strain sse1, hits give low values 1.04 | S. cerevisiae deletion strains, locus YPL240C, strain hsp82, hits give low values 0.986 | S. cerevisiae deletion strains, locus YPR119W, strain clb2, hits give low values 0.984 | S. cerevisiae deletion strains, locus YPR141C, strain kar3, hits give low values 0.96 | S. cerevisiae deletion strains, locus YPR163C, strain tif3, hits give low values 0.97 | S. cerevisiae deletion strains, locus YPR167C, strain met16, hits give low values 0.981 | S. cerevisiae deletion strains, strain wtn01, hits give low values 0.98 | S. cerevisiae strains, strain wild type, hits give low values 1

Reference: PubChem BioAssay AID1159580 (chemical genetic matrix, 2015)
